Many of the other results were omitted from the sample, so hits are more common in it than they were.
miR-122 inh = miR-122 suppressors via Renilla sensor increase, primary screen, cell-based, Huh7 psiCHECK-miR122, Renilla luciferase, single point | 340,000 tested, 0.14% active | activation, % at 12.5 µM | 48 h;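 active = mean activation of 30% or more, with every replicate also reaching 30%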;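 note: 0% = median of neutral control wells and 100% = median of positive control wells; higher luciferase signal means stronger suppression of miR-122 activity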
* marks the source's active call; other numbers are inactive results.

COCC#Cc1cnc2c(c1)C(=O)N([C@H](C)CO)C[C@@H](C)[C@@H](CN(C)C(=O)Cc1cccnc1)O2 was read as miR-122 inh 6.
For COc1cccc(-c2ccc3c(c2)O[C@H](CN(C)C(=O)C2CCCCC2)[C@H](C)CN([C@@H](C)CO)S3(=O)=O)c1 the results were miR-122 inh -15.
Cc1ccc(-c2nc(C(Cl)Cl)c3ccccc3n2)cc1 was read as miR-122 inh 61*.
COCC#Cc1cnc2c(c1)C(=O)N([C@@H](C)CO)C[C@H](C)[C@H](CN(C)S(=O)(=O)c1cccc(OC)c1)O2 was read as miR-122 inh 8.
C[C@H](CO)N1C[C@H](C)[C@@H](CN(C)S(C)(=O)=O)Oc2cc(C3=CCCCC3)ccc2S1(=O)=O was read as miR-122 inh -13.
Screening CCC(=O)Nc1ccc2c(c1)OC[C@@H](C)N(C(=O)c1ccccc1F)C[C@@H](C)[C@@H](OC)CN(C)C2=O returned miR-122 inh -5.
COc1cccc(S(=O)(=O)N(C)C[C@H]2Oc3ncc(C#CCC(C)C)cc3C(=O)N([C@@H](C)CO)C[C@@H]2C)c1 was read as miR-122 inh -39.
`CNc1nc(NCC2CCCCC2)c2sccc2n1` gave miR-122 inh 43*.
CO[C@H]1CN(C)C(=O)c2ccc(NS(=O)(=O)c3ccc(C)cc3)cc2OC[C@@H](C)N(C)C[C@H]1C was read as miR-122 inh 2.
`COc1ccc(-c2c(C)nn3c(N)c(-c4ccccc4)cnc23)cc1OC` gave miR-122 inh 45*.
`C[C@@H]1CN([C@H](C)CO)C(=O)c2cc(Br)cnc2O[C@@H]1CN(C)C(=O)c1cccnc1` gave miR-122 inh 6.
`COc1ccc(NS(=O)(=O)c2ccc(N3CCOCC3)c(NC(=O)c3cccc(F)c3)c2)cc1` gave miR-122 inh -190.
Screening CCC(=O)N(C)C[C@@H]1Oc2ncc(C#Cc3ccc(OC)cc3)cc2C(=O)N([C@@H](C)CO)C[C@@H]1C returned miR-122 inh 9.
For C[C@H](CO)N1C[C@H](C)[C@H](CN(C)Cc2ccc(C(=O)Nc3ccccc3N)cc2)Oc2ccc(NC(=O)Nc3cccc4ccccc34)cc2CC1=O the results were miR-122 inh -96.
COc1ccc(S(=O)(=O)NCc2ccccn2)cc1NC(=O)c1ccc(C)cc1 was read as miR-122 inh -94.
For CC(C)C(=O)Nc1ccc2c(c1)C(=O)N(C)[C@H]1CC[C@H](CC(=O)NCc3cccc(F)c3)O[C@@H]1CO2 the results were miR-122 inh -300.
`O=C(C1CC1)N(CCN(C(=O)C1CC1)c1ccccc1)c1ccccc1` gave miR-122 inh 30*.
C[C@H](CO)N1C[C@H](C)[C@@H](CN(C)Cc2ccc(C(F)(F)F)cc2)Oc2c(NC(=O)C3CCCCC3)cccc2C1=O was read as miR-122 inh -122.
For C[C@@H]1CN([C@H](C)CO)S(=O)(=O)c2ccc(C#Cc3ccccn3)cc2O[C@@H]1CN(C)Cc1cccc(F)c1 the results were miR-122 inh -32.
`COC(=O)C[C@H]1CC[C@@H]2[C@@H](COc3ccc(NC(=O)c4cnccn4)cc3C(=O)N2C)O1` gave miR-122 inh 37*.
`CCCC(=O)Nc1ccc2c(c1)OC[C@@H](C)N(C)C[C@H](C)[C@H](OC)CN(C)C2=O` gave miR-122 inh 1.
`C[C@@H]1CN([C@H](C)CO)C(=O)c2cc(C#CC3(O)CCCC3)cnc2O[C@H]1CN(C)C(=O)Cc1ccccc1` gave miR-122 inh -1.
Screening CCC(=O)N1[C@H](CN(CC)C(=O)c2cccc(F)c2)[C@H](c2ccccc2)[C@@H]1CO returned miR-122 inh -125.
For C[C@@H]1CN([C@H](C)CO)S(=O)(=O)c2ccc(-c3ccccc3)cc2O[C@H]1CN(C)C(=O)C1CCCCC1 the results were miR-122 inh -95.
COc1ccc(C#Cc2cnc3c(c2)C(=O)N([C@@H](C)CO)C[C@H](C)[C@@H](CN(C)CC2CCCC2)O3)cc1 was read as miR-122 inh -6.
For C[C@H]1CN([C@@H](C)CO)S(=O)(=O)c2ccc(C3=CCCCC3)cc2O[C@H]1CN(C)C(=O)CC1CC1 the results were miR-122 inh 7.
Cc1ccccc1NC(=O)Nc1ccc2c(c1)C(=O)N(C)[C@H]1CC[C@@H](CC(=O)NCC3CC3)O[C@H]1CO2 was read as miR-122 inh -218.
Screening COCC(=O)NC[C@H]1[C@H](c2ccccc2)[C@@H](CO)N1C(=O)c1ccccc1 returned miR-122 inh -100.
Screening CC(C)NC(=O)N(C)C[C@@H]1Oc2cc(C3=CCCCC3)ccc2S(=O)(=O)N([C@@H](C)CO)C[C@@H]1C returned miR-122 inh 1.
C[C@@H]1CN([C@H](C)CO)S(=O)(=O)c2ccc(-c3ccccc3)cc2O[C@H]1CN(C)C(=O)CC1CC1 was read as miR-122 inh -1.
`C[C@@H]1CN([C@H](C)CO)C(=O)c2cc(C#Cc3cccc(F)c3)cnc2O[C@H]1CN(C)C(=O)C1CC1` gave miR-122 inh -4.
COc1ccccc1-c1ccc2c(c1)O[C@@H](CN(C)C(C)=O)[C@H](C)CN([C@@H](C)CO)S2(=O)=O was read as miR-122 inh 1.
O=C(Nc1ccccc1F)N1C[C@H]2[C@@H](c3ccccc31)[C@@H](CO)N2C(=O)c1ccc(F)cc1 was read as miR-122 inh -240.
For CC(C)NC(=O)N(C)C[C@H]1Oc2cc(C3=CCCCC3)ccc2S(=O)(=O)N([C@H](C)CO)C[C@@H]1C the results were miR-122 inh -25.
For COCC(=O)N1[C@H](CO)[C@H]2c3ccccc3N(C(=O)c3ccccc3F)C[C@H]21 the results were miR-122 inh 44*.
C[C@@H]1CN([C@H](C)CO)S(=O)(=O)c2ccc(C#CC3CCCC3)cc2O[C@@H]1CN(C)CC1CC1 was read as miR-122 inh -6.
Screening CCC(=O)Nc1ccc(C(=O)Nc2cccc(C)n2)cc1 returned miR-122 inh -218.
For C[C@H]1CN([C@@H](C)CO)C(=O)c2cc(C#CC(C)(C)O)cnc2O[C@H]1CN(C)Cc1cncnc1 the results were miR-122 inh -109.
For C/C=C/c1cnc2c(c1)C(=O)N([C@H](C)CO)C[C@H](C)[C@H](CN(C)C(=O)Nc1cccc(OC)c1)O2 the results were miR-122 inh 11.
`COc1nnc(-c2ccc(N3CCOCC3)c(NC(=O)c3ccccc3)c2)c2ccccc12` gave miR-122 inh 45*.
N=c1c2c(-c3ccccc3)c(-c3ccccc3)n(Cc3ccccc3)c2ncn1CCO was read as miR-122 inh 40*.
C[C@@H]1CN([C@H](C)CO)C(=O)c2cc(-c3ccncc3)cnc2O[C@H]1CN(C)C(=O)C1CCOCC1 was read as miR-122 inh 0.
For CCC(=O)N(C)C[C@@H]1Oc2cc(C#C[C@@H](C)O)ccc2S(=O)(=O)N([C@@H](C)CO)C[C@@H]1C the results were miR-122 inh 7.
CC(C)CC#Cc1cnc2c(c1)C(=O)N([C@@H](C)CO)C[C@@H](C)[C@H](CN(C)C(=O)C1CCCCC1)O2 was read as miR-122 inh 6.
CCC(=O)N(C)C[C@@H]1Oc2ncc(C#Cc3ccc(OC)cc3)cc2C(=O)N([C@H](C)CO)C[C@@H]1C was read as miR-122 inh -1.

High-throughput results as filed in PubChem.
